Most compounds without a hit are left out; they make up all but 6.6% or so of the library.
Autofluor counter: compound fluorescence in toxin protease inhibitor counterscreen | compound autofluorescence counterscreen, microsphere flow cytometry; active compounds read high | fluorescence intensity (test concentration not listed) | 3.1% of 360,000 active | AID 624483; in the data active = fluorescence intensity above about 16000; inconclusive = no clear call, values can overlap the other calls
Anthrax LF prot: blocks Bacillus anthracis lethal factor protease; inhibition, % at 10 µM; 0.12% of 360,000 active; multiplex microsphere protease cleavage assay, LF; AID 588501; in the data active = inhibition above about 30%; inconclusive = no clear call, values can overlap the other calls; also: plate controls were buffer without enzyme for full effect and enzyme alone for no effect
GDH-TPI counter-1: inhibits GDH-TPI coupling enzymes, artifact for Mtb FBA screen; GDH-TPI coupled enzyme counterscreen, NADH absorbance; inhibition, % at 4.8 µM; 1.2% of 360,000 active; AID 588335; in the data active = inhibition above about 30%;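 also: 0% = DMSO wells and 100% = wells lacking the enzyme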
BoNT-F LC inh: blocks Botulinum neurotoxin F light chain protease. 0.22% of 360,000 active. AID 588497. inhibition, % at 10 µM. Multiplex microsphere protease cleavage assay, flow cytometry; in the data active = inhibition above about 35%, passing the limit was not always enough; inconclusive = no clear call, values can overlap the other calls; also: plate controls were buffer without enzyme for full effect and enzyme alone for no effect
Mtb FBA inh: Mtb fructose-bisphosphate aldolase inhibition; P9WQA3; purified M. tuberculosis FBA, fluorescence read-out; inhibition, % at 1 µM; 2.3% of 360,000 active;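 also: 0% = vehicle and 100% = reference inhibitor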
Target sequence (P9WQA3 whole entry, looked up): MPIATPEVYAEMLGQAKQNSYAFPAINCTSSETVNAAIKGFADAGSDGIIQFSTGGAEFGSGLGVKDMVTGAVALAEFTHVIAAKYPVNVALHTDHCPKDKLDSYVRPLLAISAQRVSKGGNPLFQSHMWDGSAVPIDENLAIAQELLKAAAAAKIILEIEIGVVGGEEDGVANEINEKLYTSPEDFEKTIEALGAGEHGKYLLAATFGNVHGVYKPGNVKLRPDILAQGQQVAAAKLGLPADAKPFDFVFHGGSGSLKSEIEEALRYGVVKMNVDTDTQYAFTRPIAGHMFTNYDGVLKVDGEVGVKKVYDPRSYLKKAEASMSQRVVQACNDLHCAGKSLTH
BoNT A protease: inhibitors of Botulinum neurotoxin A light chain protease; multiplex microsphere protease substrate cleavage, flow cytometry; inhibition, % at 10 µM; 0.17% of 360,000 active; AID 588499; in the data active = inhibition above about 30%; inconclusive = no clear call, values can overlap the other calls; also: plate controls were buffer without enzyme for full effect and enzyme alone for no effect
Mtb FBA confirm: confirmation of M. tuberculosis fructose-bisphosphate aldolase inhibitors; shares compounds with Mtb FBA inh; purified M. tuberculosis FBA, fluorescence read-out; inhibition, % at 1 µM; 78% of 5,600 active; AID 651616;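 also: 0% = vehicle wells and 100% = reference inhibitor wells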
GDH-TPI counter-2: inhibits GDH-TPI coupling enzymes, flagging Mtb FBA hits | shares compounds with Mtb FBA inh | GDH-TPI coupled enzyme counterscreen, fluorescence | inhibition, % at 1 µM | 81% of 5,600 active; in the data active = inhibition above about 10%
GDH-TPI dose: counter-screen for M. tuberculosis FBA inhibitors: GDH-TPI dose response | GDH-TPI coupled enzyme assay, fluorescence, artifact counterscreen | shares compounds with Mtb FBA inh | IC50, µM | 79% of 170 active; call rule not given here
An asterisk follows results filed as active; ? = inconclusive; · = not tested or not shown; + = active, no number. Rule as the data show it, unless noted: active = inhibition above about 27%; inactive = the rest.

SMILES	Autofluor counter	Anthrax LF prot	GDH-TPI counter-1	BoNT-F LC inh	Mtb FBA inh	BoNT A protease	Mtb FBA confirm	GDH-TPI counter-2	others
Cc1nc2ccccc2c(=O)n1/N=C/c1ccc(O)cc1O	4397	2	25	-2	1	-1	·	·
N#C/C(=N\Nc1ccc(F)cc1)C(=O)C1CC1	·	·	13	·	37*	·	63*	59*
CC/C(C)=N/N1C(=O)c2ccccc2NC1(C)CC (centres undefined)	2375	-1	9	4	38*	0	115*	127*
CCCCNC(=O)c1ccc(CS(=O)(=O)c2ccccc2OC)o1	3117	-11	-1	-2	0	-3	·	·
COc1ccc(OC)c(/C=N/Nc2nc(C)cc(=O)[nH]2)c1	3289	12	22	-20	49*	-7	194*	173*
O=C(CN1C(=O)CCSc2ccc(S(=O)(=O)N3CCCC3)cc21)Nc1ccccc1	5504	1	1	5	-4	0	·	·
N#CCSc1n[nH]c2nc3c(c(=O)n12)C1(CCCCC1)Cc1ccccc1-3	5625	-3	3	1	28*	1	-1	-3
CN(C)c1ccnc(N(Cc2ccccc2)Cc2ccccc2)c1C#N	6423	0	3	-11	-2	0	·	·
CC1(O)C(c2ccccc2)=Nc2ccccc21 (centres undefined)	3988	-3	15	-9	-1	0	·	·
COc1cc(-c2cc(-c3ccc(F)cc3)nc(N)c2C#N)ccc1O	4539	-2	-5	-3	2	0	·	·
CN(C(=O)OC(C)(C)C)c1ccc(-c2nc3ccccc3s2)cc1	2965	4	18	11	45*	0	+	+
COc1ccc(CNC(=O)CCCC2=NS(=O)(=O)c3ccccc3N2)cc1	4423	4	4	0	102*	-2	132*	139*
Cn1c(=O)c2cc(NC(=S)NC3CCCCC3)ccc2n1-c1ccccc1	3444	-4	1	-5	42*	0	76*	81*
Cc1nc(-c2cccs2)sc1C(=O)O	3995	-2	24	4	24	-1	·	·
COc1ccc(CN=CC2=C(O)CNC2=O)cc1	4738	1	1	4	0	0	·	·
NC(N)=N/N=C/c1ccc(N(c2ccccc2)c2ccccc2)cc1	3880	-8	8	?	104*	3	71*	49*
CN1C=CC=C/C1=C1\SC(=S)N(c2ccccc2)C1=O	3391	-4	7	-2	-10	0	·	·
O=C(C1CCCCC1)N1C[C@@H](n2cc(-c3ccc(F)cc3)nn2)[C@H](O)C[C@@H]1c1ccccc1	3384	2	6	-4	-1	0	·	·
COCCCNc1nc2ccccc2nc1NS(=O)(=O)c1ccc(OC)cc1	3375	15	25	21	30*	0	71*	65*
CCN(CC)c1ccc(C(=O)OCc2cc(=O)oc3cc(O)ccc23)cc1	3628	-2	32*	-1	72*	0	-4	-2
O=C(CSc1nnc(CNc2ccc(F)cc2)o1)N1CCN(C(=O)c2ccco2)CC1	7623	0	11	4	-1	1	·	·
CCN(CC)CCN1C2=C(C(=O)CC(C)(C)C2)C(c2cccc(F)c2)C2=C1CC(C)(C)CC2=O	3171	-1	14	7	83*	1	+	200*
COCc1cc(C)nc(NC2CC(C)(C)NC(C)(C)C2)c1C#N	3929	-3	7	?	62*	-6	83*	78*
Cc1ccc(-c2cc3cccc[n+]3cc2-c2ccc(C)cc2)cc1	10910	-2	21	11	40*	3	126*	98*
CC(=O)c1c(C)[nH]c(C(=O)COc2ccc3ccc(=O)oc3c2)c1C	5588	-2	19	-27	50*	-7	92*	51*
SMILES	Autofluor counter	Anthrax LF prot	GDH-TPI counter-1	BoNT-F LC inh	Mtb FBA inh	BoNT A protease	Mtb FBA confirm	GDH-TPI counter-2	others
Cc1c(C)c2ccc(OCC(=O)NC(Cc3ccc(Cl)cc3)C(=O)O)cc2oc1=O (centres undefined)	5046	-8	7	-5	96*	0	116*	79*
CC(C)n1c(=O)c2ccccc2n1Cc1cn(CCc2c[nH]c3ccccc23)nn1	5371	1	·	-8	5	-1	·	·
COCCCn1c(C(=O)NCCC2=CCCCC2)cc2c(=O)n3ccccc3nc21	5603	-2	2	-1	47*	0	48*	36*
Cc1ccc(S(=O)(=O)NC(=O)Nc2nnc(C3CC3)s2)cc1	5273	-4	9	-23	0	-2	·	·
Cc1ccccc1CN(C)C(=O)[C@H](Cc1ccccc1)NC(=O)c1ccco1	3123	-10	6	6	2	0	·	·
N#C/C(=C\c1c(Oc2ccccc2F)nc2ccccn2c1=O)C(=O)NC1CCS(=O)(=O)C1 (centres undefined)	4020	-5	4	-20	28*	-7	106*	84*
Cc1cccn2c(=O)c3cc(C(=O)NC4CCS(=O)(=O)C4)n(Cc4ccccc4)c3nc12 (centres undefined)	5785	-4	22	1	40*	0	114*	92*
CCN(CC(=O)NC1CCS(=O)(=O)C1)c1ccc(S(=O)(=O)N(CC)CC)cc1[N+](=O)[O-] (centres undefined)	3936	4	2	5	1	-1	·	·
S=C(Nc1cccc2ccccc12)Nc1cccc2ccccc12	3717	-5	7	0	88*	0	96*	73*
O=C(NC1CC1)c1[nH]c(C(F)(F)F)nc1-c1ccccc1	6464	0	·	-2	-2	0	·	·
COc1ccc(N2C3=C(C(=O)CC(C)(C)C3)C(c3ccccc3OC)C3=C2CC(C)(C)CC3=O)cc1	4156	-1	-2	?	50*	-2	76*	60*
CCc1cc2cc(C)ccc2nc1SCC(=O)N1CCN(C(=O)c2ccco2)CC1	3630	1	12	-18	0	1	·	·
Cc1ccc(S(=O)(=O)N(C)C)cc1NC(=O)C(C)OC(=O)C1CCC1 (centres undefined)	3841	-3	1	-6	2	0	·	·
CC(C)CNC(=O)C1CCN(CC2CCCCC2)CC1	3520	-2	3	15	3	1	·	·
CNS(=O)(=O)c1ccc2c3c(cccc13)C(=O)N2	3108	2	17	7	56*	2	17	4	GDH-TPI dose=2.9*
Nc1c(C(=O)OCC2CCCO2)c2nc3ccccc3nc2n1C1CCCC1 (centres undefined)	32531*	0	10	-29	49*	-20	82*	58*
O=C1NCCOC(=O)[C@@H](Cc2ccc(F)cc2)C/C=C\C[C@@H]1CC(=O)N(CCO)Cc1ccccc1	3867	9	-11	-5	1	0	·	·
